Experimental data as given in PubChem BioAssay (NCI).
Compounds without any hit were thinned out: in the full panel of roughly 83,000, 20% have a hit.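 Negative percent growth values reflect cell death: -40 means 40% of the cells present at the start died, and -100 means all died.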 Calls of active or inactive are those of the source. Rule for the calls: active = growth percent below 10; inactive = the rest.

The molecules below were run on KM12 colon (assay: NCI-60 one-dose screen, 48 h (100 = growth as untreated, 0 = no growth, -100 = all killed)). Settings: 10 µM unless noted.

Structure (SMILES) | growth
Cc1ccc(CCC(=O)Nc2ncc(Cc3cc(Cl)ccc3Cl)s2)o1 | 14.9% (inactive)
c1ccc2c(c1)nc(CN1CCOCC1)n1cc(N3CCCC3)nc21 | 99.1% (inactive)
COc1ccc(-c2c(N)n[nH]c2-c2ccc(Cl)cc2O)cc1OC | 83% (inactive)
COc1cc2nc(Cl)nc(Nc3ccc(S(=O)(=O)Nc4nccs4)cc3)c2cc1OC | 112% (inactive)
CS(=O)c1cccc(-c2ccc3nc(N)n(-c4ccc(C(F)(F)F)cc4)c(=O)c3c2)c1 (stereo not drawn) | 98.5% (inactive)
NCCCNc1nc2ccccc2c2c(=O)c3cccc(Cl)c3sc12 | -72.6% (active)
CCCCCCCCCCCCCCCCCC1=NCCN1CCOC1=C(Cl)C(=O)c2ccccc2C1=O | 51% (inactive)
Cc1ccc(Nc2ccc(Nc3ccc(C)cc3)c3c2C(=O)c2cccc(O)c2C3=O)cc1 | 92.7% (inactive)
O=Cc1c[nH]c2ccc(-c3csc4ccccc34)cc12 | 2.08% (active)
COc1ccc2[nH]c(O)c(/C=c3/cc4c(c(-c5cc(OC)c(OC)c(OC)c5)n3)=Nc3ccccc3-4)c2c1 | 52.5% (inactive)
NC(=N\N=C/c1cccc([N+](=O)[O-])c1)/C(N)=N\N=C/c1cccc([N+](=O)[O-])c1 | 54.2% (inactive)
NS(=O)(=O)c1cnccc1Sc1ccncc1S(N)(=O)=O | 108% (inactive)
COc1ccc(CN2C(=O)C(Cl)=C(Nc3cccc(C(F)(F)F)c3)C2=O)cc1 | 70.2% (inactive)
O=C(/C=C/c1ccco1)c1ccc(Nc2nc(Nc3ccc(F)cc3)nc(Nc3ccc(Cl)cc3)n2)cc1 | 65.2% (inactive)
CCC1(C2CCCC2)NC(=O)NC1=O (stereo not drawn) | 116% (inactive)
COc1cc2c(cc1-c1c(C)noc1C)ncc1nc(C3CCC(F)(F)CC3)n(C3CCC(OC(F)F)CC3)c12 (stereo not drawn) | 51.4% (inactive)
O=C1Nc2ccc(F)cc2C12Nc1cc(Cl)ccc1S2 (stereo not drawn) | 90.5% (inactive)
COc1cccc(-c2nn(-c3ccccc3)cc2-c2ccnc(NCCNC(=O)Nc3ccc(Cl)c(Cl)c3)c2)c1 | -33.8% (active)
O=C(Nc1ccccc1Cl)Oc1ccc(-c2ccccc2)cc1 | 120% (inactive)

Structure (SMILES) | growth
O=c1c2c3c(sc2n2c(-c4cn(-c5ccccc5)nc4-c4ccc(Cl)cc4)nnc2n1Cc1ccccc1)CCCC3 | 103% (inactive)
CCOC(=O)c1c2ncccc2n2c(=O)n(-c3ccccc3C)nnc12 | 119% (inactive)
C=C1C(=O)O[C@H]2[C@H]1CC/C(COC(=O)C(=O)c1c[nH]c3ccccc13)=C\CC[C@@]1(C)O[C@@H]21 | -56.5% (active)
CCCCOc1nc2ccccc2cc1C1CNC(=O)c2ccccc2N1 (stereo not drawn) | 23.9% (inactive)
CCCCCCCC/C=C\CCCCCCCCOc1ccccc1CC(=O)NCC[N+](C)(C)C | 36.4% (inactive)
O=C1NC(=Nc2ccc(Cl)cc2)S/C1=C\c1cn(-c2ccccc2)nc1-c1ccccc1 | 97.5% (inactive)
CC(C)(C)CC(C)(C)Nc1c(-c2ccncc2)nc2cnccn12 | 98.1% (inactive)
Fc1ccc(CNc2c3ccccc3nc3ccccc23)cc1F | 53.3% (inactive)
Cc1cc(NCc2cc(Nc3ccnc4cc(Cl)ccc34)ccc2F)nc(N2CCN(c3ccccc3)CC2)n1 | 69.2% (inactive)
COc1ccc2c(c1)O/C(=C\c1cccc(OCC(=O)Nc3nc4ccccc4s3)c1)C2=O | 88.2% (inactive)
CC(CN1CCCCC1)C(=O)c1ccccc1 (stereo not drawn) | 105% (inactive)
CCN(CC)CCCNc1ccc(Nc2ccc(OC)cc2)cc1 | 85.3% (inactive)
C=C1C(=O)O[C@H]2[C@H]1CC/C(CNC(=O)/C=C/c1ccc(Cl)cc1Cl)=C\CC[C@@]1(C)O[C@@H]21 | 20% (inactive)
COc1cc(/C=C/C(=O)c2ccc(Nc3nc(Nc4ccc(F)cc4)nc(Nc4ccc(Cl)cc4)n3)cc2)cc(OC)c1OC | 56% (inactive)
O=C1Nc2ccccc2/C1=C/c1cn(C(=O)c2c(Cl)cccc2Cl)c2ccccc12 | 54.8% (inactive)
O=C(c1ccccc1)c1c(/C=C/c2ccc(Cl)cc2)nc2ccccc2c1/C=C/c1cccs1 | 99.3% (inactive)
CCCc1cc2c(=O)c(C(=O)OC)c[nH]c2cc1N(CC)CC | 105% (inactive)
Clc1ccc(-c2c3ccc(=[N+]4CCCCC4)cc-3oc3cc(N4CCCCC4)ccc23)cc1 | -86.9% (active)
Cc1ccccc1NC(=O)N/C(N)=N/c1nc(-c2cccc([N+](=O)[O-])c2)cs1 | 31.2% (inactive)
